Each structure is given as a SMILES string. Inconclusive results are not listed. Calls of active or inactive are those of the source.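 The calls were made as follows, unless noted: active = viability at or under a set limit in both replicates, limit being median viability minus 3 SD (cut at about 48% in these data, passing the limit was not always enough); inconclusive = at or under the limit in just one replicate; inactive = at or above the limit in both replicates.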

The nature of experiment [1]: reducers of endogenous Her2 protein level, primary screen, SKBR3 breast tumor cells, AlphaScreen, ATP viability (AID 461;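 active = Her2 level under about 52% in both replicate screens, with viability over 70% of control, limit read from the data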;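 as to Her2 level: lower value means less Her2 protein in the cells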;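 as to viability: percent of carrier control wells set as 100% viability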). Conditions: 18-24 h, measured here: SKBR3 viability, ATP luminescence, at 10 µM. In general terms: Alpha assays give light when donor and acceptor beads are brought close together.
The target in experiment [2] is Receptor tyrosine-protein kinase erbB-2 (Homo sapiens) (UniProt P04626). Described as above. Conditions: 18-24 h, at 10 µM, stronger effect = lower value.
The nature of experiment [3]: SK-BR-3 cell growth inhibitors, pilot screen, 24 h, human (AID 572;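 active = viability at or below 10% of carrier control in both of two separate runs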;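 also: compound exposure lasted between 18 and 24 h rather than exactly 24 h; 100% = carrier-treated control wells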). The following applies: SK-BR-3 viability, CellTiter-Glo luminescence, at 10 µM, stronger effect = lower value. In general terms: Cellular ATP, detected with luciferase, serves as a proxy for viable cell number.
Experiment [4] is described as follows: HUVEC growth inhibition – cell-based, human, primary screen (AID 575;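 active = viability at or below 30% in both replicate assays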;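 also: 100% = median of untreated cell wells with 0.1% DMSO on each plate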). The following applies: HUVEC proliferation, CellTiter-Glo luminescence, 72 h; at 10 µM; stronger effect = lower value.
The nature of experiment [5]: growth inhibitors of H69AR lung tumor, primary screen, human, duplicate replicates (AID 580).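 Also: 100% = mean luminescence of untreated wells and 0% = no signal.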 The following applies: H69AR lung tumor cells viability, ATP luminescence, 72 h; at 10 µM; stronger effect = lower value.
The nature of experiment [6]: reversal of MRP1-mediated doxorubicin resistance, pilot screen, H69AR cells, doxorubicin co-treatment (AID 601;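 active = viability loss from added drug above about 55%, and viability with drug at most 40%, in both replicates, limit read from the data, passing the limit was not always enough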). The following applies: CellTiter-Glo, 72 h, at 10 µM; for differential viability (reversal): stronger effect = higher value.
Experiment [7] in a line: 384-well plate pilot, post-Golgi transport modulator project, inhibition of yeast transport mutant growth (AID 636; in the data active = inhibition above about 31%). The following applies: absorbance 615 nm, about 18 h, stronger effect = higher value.
Experiment [8] is described as follows: growth suppression of yeast trafficking mutant, preliminary HTS, modulators of trafficking downstream of Golgi apparatus project, 1536-format plate, OD 615 nm (AID 637; in the data active = inhibition above about 30%). Conditions: yeast transport mutant growth, absorbance 615 nm, 18 h; stronger effect = higher value.
The nature of experiment [9]: OD615 S. cerevisiae growth inhibition, permissive medium, pilot counter-assay, permissive growth control for S. cerevisiae lifespan shortening project (AID 705;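 active = growth inhibition above 25% in both replicates, a cutoff set 3 SD above the mean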). The following applies: OD615, 24 h, at 10 µM, stronger effect = higher value.
Experiment [10] can be described thus: Restrictive medium S. cerevisiae growth inhibition, OD615, pilot screen of yeast lifespan reduction project, restrictive growth control (AID 706;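 active = growth inhibition above a set limit, 3 SD over mean compound inhibition, in both replicates, cut at about 43% in these data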;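 also: modified DeaD lifespan yeast strain shifted to restrictive glucose medium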). Conditions: OD615, 48 h, at 10 µM, stronger effect = higher value.
Experiment [11] is described as follows: viability gain of MRP-1-high H69AR cells under doxorubicin, pilot screen, MRP-1 activator project, CellTiter-Glo, duplicate (AID 807;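 active = viability increase at or above a cutoff of the median across tested compounds plus 3 SD, cut at about 8.5% in these data, passing the limit was not always enough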;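 also: compound pretreatment 18-22 h then 72 h combined with doxorubicin; 0% = doxorubicin alone and 100% = vehicle without doxorubicin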). The following applies: H69AR viability with doxorubicin, CellTiter-Glo luminescence; at 10 µM; stronger effect = higher value.
The nature of experiment [12]: growth suppression of beta-catenin knockout HCT116, pilot screen, human colon tumor cells (AID 823;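 active = cell viability at or below a set limit in both duplicate runs, the limit being the all-compound median minus 4 SD, cut at about 23% in these data, passing the limit was not always enough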;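 also: 0% = wells killed by 20 µM Hyamine and 100% = untreated DMSO cell wells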). The following applies: CellTiter-Glo, 60 h, at 10 µM, stronger effect = lower value.
A short description of experiment [13]: growth suppression of PTEN-deleted HCT116, pilot screen, cell-based, HCT116 clonal line, CellTiter-Glo (AID 824;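 active = viability at or below 27.92% in each of two runs, the all-compound median minus 4 SD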;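 also: 0% = 20 µM Hyamine control and 100% = vehicle cell control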). The following applies: 60 h, at 10 µM, stronger effect = lower value.
Experiment [14] can be described thus: inhibitors of the yeast RAM network, pilot screen, dse1pr::URA3 reporter, 5-FOA selection (AID 869;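 active = inhibition over a set limit, the all-compound mean plus 3 SD, in both replicate runs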;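 also: 0% = DMSO wells with no growth and 100% = 10 µM 1-NA-PP1 with full growth; RAM network block rescues cells from 5-FOA so hits raise OD615 growth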). Conditions: S. cerevisiae dse1pr::URA3 5-FOA growth, OD615, 2 d; at 10 µM; stronger effect = higher value; strain carries analog-sensitive mutant Cbk1 kinase.
A short description of experiment [15]: RAM signaling pathway blockade in yeast – S. cerevisiae, Pdr1DBD-CYC8 efflux-inhibited sensitized strain, primary screen (AID 1298;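 active = RAM network inhibition above 8.4% in each of two replicates, 3 SD over the compound average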;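 also: 0% = DMSO untreated cells without growth and 100% = 10 µM 1-NA-PP1 full growth; higher means more yeast growth rescued from 5-FOA killing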). The following applies: S. cerevisiae cbk1-as DSE1-URA3 strain, 5-FOA growth OD615, 2 d; at 50 µM; stronger effect = higher value.
Where [16] appears, read: H69AR cells + 2 uM doxorubicin, measured here: viability with 2 uM doxorubicin, stronger effect = lower value.
[17] abbreviates: H69AR cells, compound alone cytotoxicity.

Receptor tyrosine-protein kinase erbB-2 (Homo sapiens), sequence (P04626 whole entry, looked up): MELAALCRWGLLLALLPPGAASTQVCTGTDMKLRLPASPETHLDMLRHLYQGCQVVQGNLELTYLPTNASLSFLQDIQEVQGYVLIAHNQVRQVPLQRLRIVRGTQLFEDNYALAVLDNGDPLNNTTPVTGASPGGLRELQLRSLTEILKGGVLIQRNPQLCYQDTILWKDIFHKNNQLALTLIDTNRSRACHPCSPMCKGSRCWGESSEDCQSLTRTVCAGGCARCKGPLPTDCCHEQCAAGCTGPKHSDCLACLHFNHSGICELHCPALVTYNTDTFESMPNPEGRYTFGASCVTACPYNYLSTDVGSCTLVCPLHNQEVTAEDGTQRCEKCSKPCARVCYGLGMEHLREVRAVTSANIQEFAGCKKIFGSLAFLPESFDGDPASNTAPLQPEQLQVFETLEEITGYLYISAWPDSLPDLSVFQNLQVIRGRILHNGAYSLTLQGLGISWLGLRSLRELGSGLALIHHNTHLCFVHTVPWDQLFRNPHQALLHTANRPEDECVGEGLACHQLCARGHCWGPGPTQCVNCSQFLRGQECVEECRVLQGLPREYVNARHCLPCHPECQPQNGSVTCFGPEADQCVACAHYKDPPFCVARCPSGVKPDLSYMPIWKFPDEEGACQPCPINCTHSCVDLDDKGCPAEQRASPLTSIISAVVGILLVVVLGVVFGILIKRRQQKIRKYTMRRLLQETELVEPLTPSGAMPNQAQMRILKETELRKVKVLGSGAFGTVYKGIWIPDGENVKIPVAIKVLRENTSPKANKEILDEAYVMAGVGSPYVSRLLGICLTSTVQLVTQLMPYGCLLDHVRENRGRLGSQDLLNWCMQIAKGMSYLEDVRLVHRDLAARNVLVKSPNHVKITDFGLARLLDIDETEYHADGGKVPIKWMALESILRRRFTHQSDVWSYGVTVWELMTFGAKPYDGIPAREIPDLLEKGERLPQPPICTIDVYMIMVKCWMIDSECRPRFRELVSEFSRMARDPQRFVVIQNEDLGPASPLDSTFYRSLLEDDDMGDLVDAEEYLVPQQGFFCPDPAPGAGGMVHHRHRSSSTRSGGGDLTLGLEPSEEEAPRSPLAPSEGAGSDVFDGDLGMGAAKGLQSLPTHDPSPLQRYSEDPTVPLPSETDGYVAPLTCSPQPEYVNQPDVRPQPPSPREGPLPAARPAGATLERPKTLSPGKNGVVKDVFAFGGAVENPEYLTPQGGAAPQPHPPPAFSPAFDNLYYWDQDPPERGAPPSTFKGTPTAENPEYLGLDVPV

As to `Cc1cc(C(N)=O)c2cc(Br)ccc2n1`, the viability is 95.5% in experiment [1]; 95.5% (inactive) in experiment [3]; 109% (inactive) in experiment [4]; 91.2% (inactive) in experiment [5]; 83.2% in experiment [6] (setting [16]); 91.2% in experiment [6] (setting [17]). Also, the viability in [12] is 98.3% (inactive); in experiment [13] it was 96.5% (inactive). In [2], the Her2 level was 95.5% (inactive). Further, the differential viability (reversal) in [6] (H69AR cells + 2 uM doxorubicin) was 8% (inactive). The inhibition in experiment [7] was -1.35% (inactive); in experiment [8], 0.49% (inactive); in [14] it was 0.94% (inactive). In addition, the growth inhibition is -1.99% (inactive) in experiment [9] and -7.49% (inactive) in experiment [10]. In addition, the viability increase in [11] was -2.23% (inactive). In addition, in experiment [15], the RAM network inhibition is 0.89% (inactive).
As for `Cn1nnnc1SCC(=O)Nc1ccccc1-c1ccccc1`, the viability in experiment [1] was 100%; in experiment [3], 100% (inactive); in experiment [4], 99% (inactive); in experiment [5], 91.2% (inactive); in experiment [6] (setting [16]), 81.6%; in experiment [6] (setting [17]) it was 91.2%. Besides, the viability is 97.4% (inactive) in [12] and 90% (inactive) in experiment [13]. Also, the Her2 level in [2] is 110% (inactive). The differential viability (reversal) in [6] (H69AR cells + 2 uM doxorubicin) was 9.64% (inactive). The values for the inhibition in experiment [7], in [8] and in experiment [14] were -2.44% (inactive), -1.33% (inactive) and 0.31% (inactive), respectively. Besides, the growth inhibition is -19.3% (inactive) in experiment [9] and -10.2% (inactive) in experiment [10]. In [11], the viability increase is -0.09% (inactive). Further, the RAM network inhibition in experiment [15] was 0.77% (inactive).
Regarding `CCCCSc1nc2c(cnn2-c2ccc(F)cc2)c(=O)[nH]1`, the viability in experiment [1] was 93.5%; in [3] it was 93.5% (inactive); in experiment [4], 96.2% (inactive); in experiment [5], 74% (inactive); in experiment [6] (setting [16]), 84.9%; in experiment [6] (setting [17]), 74%. In addition, the values for the viability in [12] and in experiment [13] were 104% (inactive) and 93.7% (inactive), respectively. Also, in experiment [2], the Her2 level was 92% (inactive). Further, in experiment [6] (H69AR cells + 2 uM doxorubicin), the differential viability (reversal) is -10.8% (inactive). Also, the inhibition in [7] is -0.93% (inactive); in experiment [8], 0.5% (inactive); in [14] it was 1.85% (inactive). Moreover, the growth inhibition was -7.35% (inactive) in experiment [9] and -3.62% (inactive) in experiment [10]. The viability increase in experiment [11] was -2.12% (inactive). For the same compound, the RAM network inhibition in experiment [15] is 6.19% (inactive).
In the case of `CCOC(=O)c1sc(NC(=O)c2noc3c2CCCC3)c(C(=O)OCC)c1C`, the viability in experiment [1] is 69.5%; in experiment [3], 69.5% (inactive); in experiment [4] it was 85% (inactive); in experiment [5], 67.8% (inactive); in experiment [6] (setting [16]), 81%; in [6] (setting [17]), 67.8%. For the same compound, the figures for the viability in experiment [12] and in experiment [13] were 55.2% (inactive) and 55.8% (inactive), respectively. For the same compound, the Her2 level in experiment [2] was 83% (inactive). In experiment [6] (H69AR cells + 2 uM doxorubicin), the differential viability (reversal) is -13.2% (inactive). Further, the inhibition in [7] is 1.41% (inactive); in experiment [8] it was -4.17% (inactive); in experiment [14], 0.47% (inactive). Besides, the growth inhibition in experiment [9] is -0.315% (inactive); in experiment [10], -5.25% (inactive). For the same compound, in [11], the viability increase is -3.88% (inactive). Besides, the RAM network inhibition in [15] is 2.96% (inactive).
Take `CC1(C)CC(=O)C=C(Nc2ccc(OCC(F)(F)C(F)F)cc2)C1`: the viability in [1] was 95%; in [3], 95% (inactive); in [4], 92.8% (inactive); in experiment [5] it was 103% (inactive); in experiment [6] (setting [16]) it was 89.9%; in [6] (setting [17]), 103%. Moreover, the viability in [12] is 89.5% (inactive); in [13], 90.2% (inactive). Further, in experiment [2], the Her2 level was 104% (inactive). For the same compound, the differential viability (reversal) in experiment [6] (H69AR cells + 2 uM doxorubicin) is 12.9% (inactive). The inhibition is 0.38% (inactive) in [7], -12.3% (inactive) in experiment [8] and -0.6% (inactive) in [14]. The growth inhibition is -3.99% (inactive) in [9] and 5.75% (inactive) in experiment [10]. The viability increase in experiment [11] is 1.17% (inactive). In addition, the RAM network inhibition in [15] is 3.07% (inactive).

As a reminder, the viability is a read-out of living cells in per cent, often relative to untreated cells. Broadly, the inhibition is the drop in the measured response relative to a control, in per cent.

The record behind these values is PubChem BioAssay.
